Reference: PubChem BioAssay
Results with a measured potency or affinity are listed apart. Activity calls are given as the source filed them. The limit is not given here; nearly all actives have IC50 up to about 0.91 µM.

target: Calcium-dependent protein kinase 4 (Plasmodium falciparum (isolate 3D7)) (UniProt Q8IBS5); experiment: PfCDPK4 kinase inhibitors, biochemical, TCAMS library (AID 1159588); settings: recombinant PfCDPK4, Kinase-Glo ATP depletion luminescence
Sequence (Q8IBS5 whole entry, looked up): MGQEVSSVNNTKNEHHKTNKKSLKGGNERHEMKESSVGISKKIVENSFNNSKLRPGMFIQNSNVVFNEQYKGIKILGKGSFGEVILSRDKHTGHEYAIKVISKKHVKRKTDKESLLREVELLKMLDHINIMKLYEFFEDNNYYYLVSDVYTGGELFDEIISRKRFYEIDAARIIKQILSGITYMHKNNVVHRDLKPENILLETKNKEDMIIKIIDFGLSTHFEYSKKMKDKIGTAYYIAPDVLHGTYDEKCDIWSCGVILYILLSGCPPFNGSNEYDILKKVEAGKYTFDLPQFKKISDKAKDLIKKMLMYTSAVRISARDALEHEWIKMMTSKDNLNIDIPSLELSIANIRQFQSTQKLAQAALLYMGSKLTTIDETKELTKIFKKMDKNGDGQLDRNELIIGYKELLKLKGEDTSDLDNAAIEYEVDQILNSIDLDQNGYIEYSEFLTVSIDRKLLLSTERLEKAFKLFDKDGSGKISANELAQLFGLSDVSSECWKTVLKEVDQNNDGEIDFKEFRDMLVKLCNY

outcome, inactive:
N#Cc1ccc(-c2ccc(C(=O)NCCCCN3CCC(c4nc5ccccc5[nH]4)CC3)cc2)cc1, c1cncc(CCNCc2ccc(-c3ccc(CNC4Cc5ccccc5C4)cc3)cc2)c1, O=C(Nc1ccc(Cl)cc1)Nc1cccc(-c2cccc(-c3nc4ccccc4[nH]3)c2)c1, Cc1cccc2[nH]c(-c3ccc(-c4ccc(CN5CCN(C6CCN(C)CC6)CC5)cc4)cc3)nc12, CN(C)CCN(C)Cc1ccc(-c2cccc(NC(=O)c3ccc(Cl)cc3)c2)cc1, O=C(Nc1cccc(-c2ccc(NCCCN3CCCC3)nc2)c1)c1ccccc1, Cc1nnsc1C(=O)Nc1cccc(-c2cccc(-c3nc4ccc(F)cc4[nH]3)c2)c1, COc1ccc2nccc([C@@H](O)CN3CCC(NCC(=O)Nc4cc(F)cc(F)c4)CC3)c2n1, Cc1cc(N2CCCCC2)nc2ccc(NC(=O)c3cccc([N+](=O)[O-])c3)cc12, O=S(=O)(c1cc(Cl)sc1Cl)N(CCC(O)(C(F)(F)F)C(F)(F)F)Cc1cccc(O)c1, CC(=O)Nc1cc(C(=O)Nc2cccc(-c3cccc(-c4nc5ccc(C(F)(F)F)cc5[nH]4)c3)c2)ccc1C, COC(=O)c1ccc(C2OC3(C(=O)c4ccccc4C3=O)C(OC)=C2Cl)cc1C(C)=O (stereo not given), Cc1ccc(S(=O)(=O)N2CCN(C(=O)c3cc(-c4cccs4)[nH]n3)CC2)c(C)c1, O=C(NCCCN1CCOCC1)c1csc(Nc2ccc(Cl)c(Cl)c2)n1, CCCc1cc(Cc2cnc(N)nc2N)ccc1OCCCCCC(=O)OCC, CC(=NNC(=S)Nc1ccccc1Cl)c1ccccn1, O=C(Cn1c(CCc2cccc(F)c2F)nc(=O)c2cccnc21)N(Cc1ccc(-c2ccc(C(F)(F)F)cc2)cc1)C1CCN(C2CCOCC2)CC1, CCn1c(-c2ccccc2)cc2nnc3ccccc3c21, CCCc1ccc(S(=O)(=O)NC2CCN(c3ccnc(Nc4ccc(OC)cc4)n3)C2)cc1 (stereo not given), O=C(C=Cc1cccs1)Nc1ccc(-c2nc3ccccc3[nH]2)cc1, O=C(CC1SC(N2N=C(c3cccs3)CC2c2ccccc2)=NC1=O)Nc1ccc(Cl)cc1 (stereo not given), O=C(NCc1ccc(Cl)c(Cl)c1)c1ccc(-c2nc3ccc(Cl)cc3[nH]2)cc1, C=C[C@H]1CN(CCCCCCC)CC[C@H]1CC(=O)Nc1cnnc2ccc(OC)cc12, O=C(Cc1ccc(NC(=O)c2ccc(O)c(-c3ccc(Cl)c(Cl)c3)c2)cc1)NCCc1ccc(Cl)c(Cl)c1, COc1cc2c(c(Cl)c1OC)CCN(Cc1ccccc1)CC2c1ccc(C(N)=O)cc1 (stereo not given), Clc1cnc2ccc3c(c2c1CCN1CCC(NCc2cc4c(cn2)OCCO4)CC1)OCCO3, Cc1cccc2[nH]c(-c3cccc(-c4ccc(CNCCCN5CCCC5=O)cc4)c3)nc12, Cc1nc2nc(N)nc(N)c2c(C)c1Cc1ccccc1, CC(C)(C)c1ccc(C(=O)Nc2cccc(Nc3c(C(=O)NCc4cccc(C(F)(F)F)c4)cnc4c(O)cccc34)c2)cc1, NCCCNc1nccc(N2CCc3ncnc(Nc4ccc(OCc5cccc(F)c5)c(Cl)c4)c3C2)n1, COc1cc2nc(N3CCC(CNC(=O)c4cccc5cccnc45)CC3)nc(N)c2cc1OC, S=C(Nc1cccc(Cl)c1)NC1CCN(c2ccnc3cc(Cl)ccc23)C1 (stereo not given), Cc1cccc2[nH]c(-c3cccc(-c4ccc(NC(=O)C(=O)c5cccn5C)cc4)c3)nc12, Cc1cc(N[C@@H](Cc2ccccc2)C(=O)NCc2cccc(F)c2)nc(Nc2ccccc2)n1, CN1CCCN(Cc2ccc(-c3ccc(NC(=O)c4cccc(Cl)c4)cc3)cc2)CC1, CCS(=O)(=O)c1ccc(-c2cnc3[nH]cc(-c4ccc(N)cc4)c3c2)cc1, CC(C)c1ccc(OCC(O)CN(CCN2CCOCC2)C(=O)Nc2ccc(Br)cc2)cc1 (stereo not given), CN1CCc2cc(Br)c(O)cc2C1Cc1ccccc1Cl (stereo not given), OC1CCC(Nc2ccc3ncc(-c4ccc5ccccc5c4)n3n2)CC1 (stereo not given), COc1ccc(Nc2cc(C)c3cc(NC(=O)c4ccncc4)ccc3n2)cc1
